# Bioassay records from PubChem.
# Rows were chosen to be rich in hits. Some 5.7% of all compounds tested hit in one or more screens of this group.
# GRIN3A LBD mod = NR3A (human) ligand-binding domain modulation; NR3A LBD differential scanning fluorimetry, Tm shift; 0% = protein alone, 100% = glycine-bound protein; Tm shift relative to glycine control, % at 25 µM; 340,000 tested, 2.5% active; AID 1259313;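 active = melting temperature shift of at least 10% of the positive control shift, at one fixed dose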
# FAS TE block = blocks the thioesterase domain of human fatty acid synthase | P49327 | recombinant FAS-TE, OMFH fluorogenic substrate, fluorescence endpoint | inhibition, % at 15 µM | 360,000 tested, 0.67% active;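 active = compounds whose normalised, plate-corrected inhibition of enzyme fluorescence in the single-dose primary screen is 50% or more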;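 note: 0% = DMSO with enzyme and 100% = substrate without enzyme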
# Target sequence (P49327 whole entry, looked up, the tested form may be a part): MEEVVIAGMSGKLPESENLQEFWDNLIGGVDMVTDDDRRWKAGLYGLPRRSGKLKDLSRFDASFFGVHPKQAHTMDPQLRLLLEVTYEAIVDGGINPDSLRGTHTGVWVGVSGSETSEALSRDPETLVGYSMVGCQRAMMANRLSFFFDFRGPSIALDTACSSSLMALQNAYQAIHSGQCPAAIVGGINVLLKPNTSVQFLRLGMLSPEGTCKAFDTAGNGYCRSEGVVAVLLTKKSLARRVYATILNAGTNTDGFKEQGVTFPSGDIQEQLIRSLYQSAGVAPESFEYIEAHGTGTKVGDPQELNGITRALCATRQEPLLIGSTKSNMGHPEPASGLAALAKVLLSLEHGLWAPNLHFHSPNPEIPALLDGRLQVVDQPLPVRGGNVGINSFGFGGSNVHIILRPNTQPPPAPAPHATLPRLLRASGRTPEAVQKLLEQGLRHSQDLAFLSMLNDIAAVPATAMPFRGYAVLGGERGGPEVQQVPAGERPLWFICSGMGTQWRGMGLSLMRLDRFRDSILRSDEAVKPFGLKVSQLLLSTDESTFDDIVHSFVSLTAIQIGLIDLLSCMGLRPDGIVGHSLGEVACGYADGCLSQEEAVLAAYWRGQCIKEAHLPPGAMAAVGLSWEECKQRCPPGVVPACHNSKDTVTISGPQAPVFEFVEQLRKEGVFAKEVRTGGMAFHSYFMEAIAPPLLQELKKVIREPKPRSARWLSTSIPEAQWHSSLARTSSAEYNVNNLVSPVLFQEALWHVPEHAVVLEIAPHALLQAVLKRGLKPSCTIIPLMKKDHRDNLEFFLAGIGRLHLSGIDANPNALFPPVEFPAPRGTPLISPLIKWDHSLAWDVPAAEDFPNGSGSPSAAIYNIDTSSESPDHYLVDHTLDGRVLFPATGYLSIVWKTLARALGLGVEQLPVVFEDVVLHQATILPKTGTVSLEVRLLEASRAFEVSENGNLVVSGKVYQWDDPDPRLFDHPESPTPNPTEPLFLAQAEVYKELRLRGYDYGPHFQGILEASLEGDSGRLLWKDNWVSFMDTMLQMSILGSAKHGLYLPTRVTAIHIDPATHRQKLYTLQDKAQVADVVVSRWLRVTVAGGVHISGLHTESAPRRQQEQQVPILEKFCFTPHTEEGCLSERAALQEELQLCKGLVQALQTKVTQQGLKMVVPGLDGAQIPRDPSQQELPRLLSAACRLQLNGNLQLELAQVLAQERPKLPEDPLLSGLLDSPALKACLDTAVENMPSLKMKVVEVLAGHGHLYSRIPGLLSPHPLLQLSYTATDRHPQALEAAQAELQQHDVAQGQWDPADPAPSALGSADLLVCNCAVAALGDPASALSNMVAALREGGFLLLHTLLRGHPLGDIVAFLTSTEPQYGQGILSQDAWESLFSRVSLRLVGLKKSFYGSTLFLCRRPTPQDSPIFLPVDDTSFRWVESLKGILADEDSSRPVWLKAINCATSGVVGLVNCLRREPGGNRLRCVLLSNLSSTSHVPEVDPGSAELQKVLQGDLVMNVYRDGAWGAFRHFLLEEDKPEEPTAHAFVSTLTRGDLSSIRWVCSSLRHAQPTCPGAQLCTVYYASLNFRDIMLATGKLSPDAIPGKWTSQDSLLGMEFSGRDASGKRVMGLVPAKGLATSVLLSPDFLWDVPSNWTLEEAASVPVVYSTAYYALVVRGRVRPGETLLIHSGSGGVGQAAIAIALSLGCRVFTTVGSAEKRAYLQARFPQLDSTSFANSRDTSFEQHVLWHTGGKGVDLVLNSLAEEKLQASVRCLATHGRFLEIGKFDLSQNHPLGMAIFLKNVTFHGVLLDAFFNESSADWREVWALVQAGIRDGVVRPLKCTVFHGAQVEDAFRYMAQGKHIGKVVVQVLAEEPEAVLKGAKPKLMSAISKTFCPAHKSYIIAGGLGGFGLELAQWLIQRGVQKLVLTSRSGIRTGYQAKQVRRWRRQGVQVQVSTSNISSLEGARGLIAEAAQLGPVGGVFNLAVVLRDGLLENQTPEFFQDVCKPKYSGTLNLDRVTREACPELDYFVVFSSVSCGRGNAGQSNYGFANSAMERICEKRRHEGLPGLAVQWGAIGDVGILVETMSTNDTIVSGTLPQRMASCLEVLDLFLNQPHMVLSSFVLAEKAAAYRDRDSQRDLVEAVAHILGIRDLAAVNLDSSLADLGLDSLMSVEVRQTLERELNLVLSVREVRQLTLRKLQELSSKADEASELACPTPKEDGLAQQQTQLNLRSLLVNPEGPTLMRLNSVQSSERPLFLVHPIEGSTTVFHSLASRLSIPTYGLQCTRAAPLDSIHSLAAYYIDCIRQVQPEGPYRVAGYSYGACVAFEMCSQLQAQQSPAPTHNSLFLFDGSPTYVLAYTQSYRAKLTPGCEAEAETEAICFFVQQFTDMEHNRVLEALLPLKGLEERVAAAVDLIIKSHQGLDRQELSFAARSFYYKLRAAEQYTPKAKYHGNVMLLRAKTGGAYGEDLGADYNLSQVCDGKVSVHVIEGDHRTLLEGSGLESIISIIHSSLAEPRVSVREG
# MPTP inh = inhibitors of mitochondrial permeability transition pore | isolated mouse mitochondria, Ca2+ swelling absorbance, 30 min | inhibition, % at 10 µM | 360,000 tested, 1.4% active | AID 602449;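 active = inhibition of 50% or more, scaled per plate between neutral and stimulator controls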;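 note: 0% = DMSO wells given calcium and 100% = 1 mM EGTA wells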
# rCAG RNA binder = molecules binding r(CAG) RNA repeats; r(CAG) RNA repeat, TO-PRO-1 dye displacement fluorescence; 370,000 tested, 1.3% active; inhibition, % at 3 µM;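 active = inhibition above the plate cutoff, the mean of all test compounds on that plate plus 3 SD, cut at about 35% in these data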;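 note: 0% = DMSO alone and 100% = 100 µM mitoxantrone as full dye displacement; higher means more dye released from RNA so lower well fluorescence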
# Myeloid diff MLP = promotes myeloid progenitor differentiation; ER-HoxA9 myeloid progenitors, lysozyme-GFP differentiation, flow cytometry; AID 624256; calls only at 10 µM; 360,000 tested, 1% active;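 active = normalized GFP-positive differentiation at or above the plate's own cutoff, the solvent-only control mean plus 3 SD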;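 note: cells exposed to compound for four days before flow analysis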
# Numbers without * were called inactive; i = inactive; ? = inconclusive; . = no result given; + = active, no number.
SMILES,GRIN3A LBD mod,FAS TE block,MPTP inh,rCAG RNA binder,Myeloid diff MLP
CN(c1ccccc1)S(=O)(=O)c1nnc(NC(=O)c2ccco2)s1,-1,-4,-2,15,i
COC(=O)[C@]12C[C@H](CC(=O)NCC3CCCCC3)C(=O)N(CCc3ccc(OC)c(OC)c3)C1=C[C@H](C(C)C)O[C@@H]2C1CC1,.,.,.,2,.
C[C@]12C(=O)N(c3cccc(F)c3)C(=O)N1[C@@H]1c3ccccc3OC[C@@H]1[C@H]2c1ccccc1,-2,29,-2,-2,i
Nc1ccc(NC(=S)Nc2ccccc2)cc1,25*,-5,1,6,i
Cc1cc(Cl)ccc1-c1nc(NC(C)C)nc2ccsc12,.,16,-2,1,i
CN(C)[C@H]1CCN(c2cccc3c2S(=O)(=O)N2CC[C@@H](C2)O3)C1,.,.,.,1,.
CCn1nc(NS(=O)(=O)c2ccc(F)cc2)c2cc3cccc(C)c3nc21,-3,1,0,63*,i
Nc1ccc2c3c(cccc13)-c1ccccc1-2,4,-57,2,4,+
CCc1ccc(CNC(=O)C2CCCN(S(=O)(=O)N3CC(C)CC(C)C3)C2)cc1 (stereo not given),0,12,4,-4,+
CCN(CC)C(=O)CSc1nc(-c2cccs2)cc(-c2cccs2)c1C#N,-1,19,-1,5,i
O=C1N(S(=O)(=O)c2ccccc2F)C(=O)C2(CCCC2)N1S(=O)(=O)c1ccccc1F,-1,-4,-1,2,i
N#Cc1ccc(OCCCN2CCC(C(O)(c3ccccc3)c3ccccc3)CC2)cc1,.,.,.,1,.
COc1ccc(/C=C/C(=O)NC(=S)NNC(=O)c2c(-c3ccccc3)noc2C)cc1,-1,2,14,12,i
COc1ccccc1N1CCN(C(=O)c2ccc(Cl)c(S(=O)(=O)NCc3ccco3)c2)CC1,0,-4,0,-3,+
O=c1[nH]c(C(F)(F)F)nc2c1nc1n2CCC1,.,-6,0,0,i
Cc1ccc(NC(CNS(=O)(=O)c2ccc(Cl)cc2)c2ccccc2)cc1 (stereo not given),11*,40,7,3,i
Cc1cccc(NC(=O)c2ccc(NS(=O)(=O)c3c(C)noc3C)cc2)c1,29*,0,1,12,i
FC(F)Oc1ccc(NC(=S)NCCc2ccccn2)cc1,-1,-4,0,-3,i
NC(=O)C1(N2CCCCC2)CCN(C(=O)c2cccs2)CC1,-2,-10,-2,4,+
Cc1cc(C)n(C(=O)CNc2ccccc2Cl)n1,-1,6,0,-1,i
COc1ccc(NC(=O)c2cc3c([nH]c4ccccc43)c(C)n2)cc1,7,0,2,5,i
CC(C)(C)C1=Nn2c(nnc2-c2ccc(C(C)(C)C)cc2)SC1,.,.,.,-4,.
Cn1cc(Cc2ccc(C(=O)NCc3ccccc3)cn2)c2ccccc21,.,1,1,9,i
Cc1c(/C=N\NC(=O)C2COc3ccc(C(C)(C)C)cc3O2)c2ccccc2n1C (stereo not given),10*,44,2,11,i
COc1ccc2nc(NN=Cc3cccc(C)n3)cc(C)c2c1,.,.,.,3,.
SMILES,GRIN3A LBD mod,FAS TE block,MPTP inh,rCAG RNA binder,Myeloid diff MLP
Cc1cc(C)n(-c2ccc(C(=O)Nc3ccc(C)c(S(=O)(=O)N(C)C)c3)cc2)n1,0,1,36,-3,i
Cc1ccccc1C1C(C#N)=C2N=C(N)c3c(sc4c3CCCCC4)N2C2=C1C(=O)CC(C)(C)C2 (stereo not given),-9,-42,1,1,+
CN(C)Cc1nnnn1-c1ccccc1,2,-3,0,-2,i
O=C(/C=C/c1ccccc1)Nc1ccc(NC(=O)c2cccs2)cc1,29*,0,0,5,i
CC(C)c1ccc(S(=O)(=O)/N=C2\C=C(NS(=O)(=O)c3ccccc3)C(=O)c3ccccc32)cc1,1,5,26,68*,.
O=C(Nc1ccc(F)c(Cl)c1)N1CCCC1,2,-8,2,-3,i
O=C(Cn1sc2ccccc2c1=O)Nc1ccccc1,.,-7,5,1,+
O=C(Nc1ccc2nc(-c3ccc4nc[nH]c4c3)[nH]c2c1)c1cccs1,29*,-15,-1,14,i
Cc1ccn(-c2ccc(NC(=O)c3cccs3)cc2)n1,26*,-3,-1,-2,i
CCN(CC)S(=O)(=O)c1ccc(C(=O)Nc2cc3oc4ccccc4c3cc2OC)cc1,11*,23,2,9,i
CC(=O)Nc1sc(/C(C#N)=C/c2ccc(Cl)c(Cl)c2)nc1-c1ccc(C)cc1,7,-18,18,4,+
COc1ccc(/C=N/c2oc(-c3ccccc3)cc2C#N)cc1OC,37*,-2,3,-2,i
COc1cc2cc(NC(C)=O)cc(NCc3ccccc3)c2cc1OC,12*,0,0,6,i
COc1ccc(OC)c(NC(=O)c2cc(-c3ccc(C)cc3O)n[nH]2)c1,28*,-7,11,2,i
CCCCN(C(=O)CSc1nnc2ccccn12)c1c(N)n(Cc2ccccc2)c(=O)[nH]c1=O,-3,0,1,1,+
CCn1c(C)c(C(C)=O)c(NCc2ccccc2)nc1=S,14*,4,-1,3,i
CC(C)[C@H](NC(=O)N1CC(=O)Nc2ccccc21)C(=O)N[C@H](Cc1ccccc1)C(=O)O,0,-4,0,3,i
Cc1ccc(-n2[nH]c(C)c(C=Nc3ccc4[nH]c(=O)[nH]c4c3)c2=O)cc1C,16*,1,0,-7,i
Cc1ccc(Cl)cc1NC(=O)OCCN(C)C(=O)Nc1cc(Cl)ccc1C,.,.,.,2,.
CC(C)c1ccc([N+](=O)[O-])cc1S(=O)(=O)N1CCN(C)CC1,2,-3,1,-3,i
Cc1c(C(=O)N/N=C/c2cccc(O)c2)nnn1-c1nonc1N,12*,-6,-3,1,i
CSc1nsc(SCC(=O)NCc2ccc(C)cc2)n1,0,3,1,-1,i
COC(=O)c1ccccc1-c1c2ccc(=N)cc-2oc2cc(N)ccc12,-31,-137,3,-72,+
CC1Cc2cc(S(=O)(=O)N3CCN(c4cccc(Cl)c4)CC3)ccc2N1C(=O)C1CC1 (stereo not given),10*,39,-1,0,i
C=C1C(=O)C23C(O)C1CCC2C12COC3(O)C(O)C1C(C)(C)CCC2O (stereo not given),.,-8,0,-1,?
SMILES,GRIN3A LBD mod,FAS TE block,MPTP inh,rCAG RNA binder,Myeloid diff MLP
Cc1ccc(C(C)C)c(OCc2ccc(C(=O)N/N=C/c3cccc(O)c3O)cc2)c1,24*,14,6,31,.
COc1cc(/C=C2\SC(=Nc3ccccc3)NC2=O)cc(Cl)c1O,12*,-30,2,-12,i
CCOc1cccc2cc(C(=O)NCc3ccc(C)cc3)c(=N)oc12,1,1,-1,-3,i
COC(=O)/C=C1/S/C(=N/NC(=O)c2ccc(Cl)cc2Cl)NC1=O,6,-3,0,6,i
Cc1ccccc1Cn1cnc2c(cnn2C(C)(C)C)c1=O,0,0,15,-4,i
CN(C)CCNC(=O)/C(=C/c1ccc(-c2ccc(Cl)cc2Cl)o1)NC(=O)c1ccccc1,2,0,1,10,+
CC(C)Cn1c(N)c(C(=O)COC(=O)c2c(O)c(Cl)cc(Cl)c2Cl)c(=O)n(C)c1=O,11*,15,6,15,i
